Data from ChEMBL document CHEMBL2218924, “A broad activity screen in support of a chemogenomic map for kinase signalling research and drug discovery” (Biochem J, 2013).

Target: T1, Protein kinase C zeta type (Homo sapiens) (UniProt Q05513)
T1 sequence (whole entry): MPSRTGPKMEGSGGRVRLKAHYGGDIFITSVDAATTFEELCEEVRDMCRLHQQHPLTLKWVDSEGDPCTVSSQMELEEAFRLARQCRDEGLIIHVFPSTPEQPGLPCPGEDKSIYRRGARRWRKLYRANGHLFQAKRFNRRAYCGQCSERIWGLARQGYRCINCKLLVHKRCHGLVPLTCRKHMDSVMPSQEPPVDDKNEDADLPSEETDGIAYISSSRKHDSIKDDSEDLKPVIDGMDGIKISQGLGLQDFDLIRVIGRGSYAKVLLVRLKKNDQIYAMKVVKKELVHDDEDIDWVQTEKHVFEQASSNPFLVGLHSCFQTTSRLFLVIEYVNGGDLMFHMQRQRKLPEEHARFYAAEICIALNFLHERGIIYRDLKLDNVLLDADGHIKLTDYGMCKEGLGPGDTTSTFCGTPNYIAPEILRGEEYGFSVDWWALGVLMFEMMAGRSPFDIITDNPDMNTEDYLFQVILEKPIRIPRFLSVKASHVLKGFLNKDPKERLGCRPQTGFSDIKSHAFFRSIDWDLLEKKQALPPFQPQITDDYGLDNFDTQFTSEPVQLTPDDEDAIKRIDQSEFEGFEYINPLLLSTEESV
Conditions: at 1 µM; call rule not given here

Structure (SMILES) | residual activity
COc1cc2ncnc(N3CCN(C(=O)Nc4ccc(Oc5ccccc5)cc4)CC3)c2cc1OC | 113% (inactive)
COc1ccc(C(=O)Nc2sc3c(c2C(N)=O)CCCC3)cc1OC | 96% (inactive)
Cc1cncc2cccc(S(=O)(=O)N3CCCN(C(=O)CN)C[C@H]3C)c12 | 88% (inactive)
O=C(Nc1cccc(Nc2nccc(Nc3cccc(C(F)(F)F)c3)n2)c1)C1CC1 | 98% (inactive)
O=C1NC(=O)/C(=C\c2ccc3nccnc3c2)S1 | 104% (inactive)
O=C1NC(=O)/C(=C/c2ccc3c(c2)OC(F)(F)O3)S1 | 97% (inactive)
Nc1ccc2ncnc(NCCc3ccc(Oc4ccccc4)cc3)c2c1 | 108% (inactive)
Cc1ccc(NC2=CC(=O)c3sc(C)nc3C2=O)cc1 | 100% (inactive)
Oc1n[nH]c2nnc(-c3c(-c4ccccc4)nn4ccccc34)cc12 | 107% (inactive)
COc1ccc(OC)c2c(=S)c3ccccc3[nH]c12 | 104% (inactive)
O=C1Nc2ccc(Br)cc2/C1=C\c1cc2c([nH]1)CCCC2 | 103% (inactive)
N#CCCc1ccc2c(c1)-c1[nH]c3ccc([N+](=O)[O-])cc3c1CC(=O)N2 | 69% (inactive)
Cc1cc(Nc2nc(-c3ccccc3)nc3ccccc23)n[nH]1 | 110% (inactive)
CC(=O)c1ccc(N2CCOCC2)cc1O | 107% (inactive)
c1ccc(-c2n[nH]cc2-c2ccnc3ccccc23)nc1 | 108% (inactive)

Target: T2, Mitogen-activated protein kinase kinase kinase 5 (Homo sapiens) (UniProt Q99683)
T2 sequence (whole entry): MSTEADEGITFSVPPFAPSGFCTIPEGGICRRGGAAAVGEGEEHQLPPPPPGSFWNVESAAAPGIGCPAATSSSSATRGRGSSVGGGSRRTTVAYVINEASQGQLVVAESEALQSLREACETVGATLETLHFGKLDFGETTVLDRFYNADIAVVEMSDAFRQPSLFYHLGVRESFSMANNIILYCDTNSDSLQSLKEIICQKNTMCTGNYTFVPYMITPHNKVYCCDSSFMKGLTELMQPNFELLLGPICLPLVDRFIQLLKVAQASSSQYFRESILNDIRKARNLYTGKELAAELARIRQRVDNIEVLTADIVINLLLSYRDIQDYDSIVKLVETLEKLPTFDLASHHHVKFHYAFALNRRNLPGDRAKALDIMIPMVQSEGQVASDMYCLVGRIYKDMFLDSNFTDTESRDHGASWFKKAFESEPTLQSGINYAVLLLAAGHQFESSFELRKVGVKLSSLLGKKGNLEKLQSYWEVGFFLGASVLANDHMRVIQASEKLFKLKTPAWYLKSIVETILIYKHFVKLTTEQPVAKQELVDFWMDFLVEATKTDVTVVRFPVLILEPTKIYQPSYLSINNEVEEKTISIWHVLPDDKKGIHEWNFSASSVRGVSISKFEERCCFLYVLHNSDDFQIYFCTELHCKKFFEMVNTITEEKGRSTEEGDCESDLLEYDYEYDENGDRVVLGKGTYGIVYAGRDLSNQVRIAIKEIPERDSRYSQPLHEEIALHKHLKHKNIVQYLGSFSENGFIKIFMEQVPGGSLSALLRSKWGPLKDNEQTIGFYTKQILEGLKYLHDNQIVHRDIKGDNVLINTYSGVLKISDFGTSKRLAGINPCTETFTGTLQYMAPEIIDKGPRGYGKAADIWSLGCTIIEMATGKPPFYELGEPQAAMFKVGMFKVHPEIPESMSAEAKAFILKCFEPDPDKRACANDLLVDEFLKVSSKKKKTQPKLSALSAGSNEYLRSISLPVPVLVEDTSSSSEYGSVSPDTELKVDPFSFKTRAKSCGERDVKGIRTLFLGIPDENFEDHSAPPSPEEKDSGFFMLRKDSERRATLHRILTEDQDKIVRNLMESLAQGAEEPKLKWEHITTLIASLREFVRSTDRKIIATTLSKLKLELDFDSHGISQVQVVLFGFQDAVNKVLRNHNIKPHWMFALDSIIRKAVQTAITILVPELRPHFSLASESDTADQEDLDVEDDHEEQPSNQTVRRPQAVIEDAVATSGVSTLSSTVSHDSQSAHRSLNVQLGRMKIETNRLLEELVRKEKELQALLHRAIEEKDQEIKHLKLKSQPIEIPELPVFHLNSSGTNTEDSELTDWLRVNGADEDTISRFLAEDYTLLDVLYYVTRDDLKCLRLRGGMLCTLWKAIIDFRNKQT
Conditions: at 10 µM

Structure (SMILES) | residual activity
COc1ccc(CNc2nc(N(CCO)CCO)nc3c2ncn3C(C)C)cc1 | 85%
O=C1NC(=O)c2c1c1c3ccccc3[nH]c1c1[nH]c3cc(Br)ccc3c21 | 86%
O=C1Nc2cc(Br)ccc2/C1=C1/Nc2ccccc2/C1=N\O | 86%
Cc1cccc(-c2[nH]c(C(C)(C)C)nc2-c2ccc3c(c2)OCO3)n1 | 88%
COc1cc2ncnc(Nc3ccc(NC(=O)c4ccccc4)cc3)c2cc1OC | 100%
Nc1nc(Nc2ccc(S(N)(=O)=O)cc2)nn1C(=S)Nc1c(F)cccc1F | -1%
NC(=O)c1ccc2[nH]c(-c3ccc(Oc4ccc(Cl)cc4)cc3)nc2c1 | 61%
c1ccc(-c2n[nH]c3c2oc2ccccc23)cc1 | 90%
Oc1c2ccccc2c2c3c(cccc13)N=N2 | 5%
Cc1nc2cc3nc(-c4cccs4)cnc3cc2n1C | 112%
N#CC(C#N)=C(N)/C(C#N)=C/c1ccc(O)cc1 | 93%
Oc1ccc(-c2nc(-c3ccc(F)cc3)c(-c3ccncc3)[nH]2)cc1 | 80%
Oc1ccc(Nc2nc(-c3ccc(Cl)cc3)cs2)cc1 | 105%
CCN(CC)C(=O)c1ccc(Nc2nc(OCC3CCCCC3)c3nc[nH]c3n2)cc1 | 24%
O=C(Nc1cccc(Nc2cc(Nc3cccc(C(F)(F)F)c3)ncn2)c1)C1CC1 | 104%
C[C@@H](N)[C@H]1CC[C@H](C(=O)Nc2ccncc2)CC1 | 96%
CCC(=O)Nc1ccc2ncnc(Nc3cccc(Br)c3)c2c1 | 108%

Structure (SMILES) | residual activity
CO[C@@H]1[C@H](N(C)C(=O)c2ccccc2)C[C@H]2O[C@]1(C)n1c3ccccc3c3c4c(c5c6ccccc6n2c5c31)C(=O)NC4 | 75%
COc1cc2ncnc(N3CCN(C(=O)Nc4ccc(Oc5ccccc5)cc4)CC3)c2cc1OC | 67%
Nc1cccc(-c2cc3c(Oc4cccc(O)c4)ncnc3[nH]2)c1 | 95%
COc1ccc(C(=O)Nc2sc3c(c2C(N)=O)CCCC3)cc1OC | 109%
Cc1cncc2cccc(S(=O)(=O)N3CCCN(C(=O)CN)C[C@H]3C)c12 | 87%
O=C(Nc1cccc(Nc2nccc(Nc3cccc(C(F)(F)F)c3)n2)c1)C1CC1 | 90%
COc1cc2ncc(-c3ccccc3)nc2cc1OC | 77%
O=C1NC(=O)/C(=C\c2ccc3nccnc3c2)S1 | 80%
O=C1NC(=O)/C(=C/c2ccc3c(c2)OC(F)(F)O3)S1 | 97%
Nc1ccc2ncnc(NCCc3ccc(Oc4ccccc4)cc3)c2c1 | 80%
Cc1ccc(NC2=CC(=O)c3sc(C)nc3C2=O)cc1 | 116%
Oc1n[nH]c2nnc(-c3c(-c4ccccc4)nn4ccccc34)cc12 | 105%
COc1ccc(OC)c2c(=S)c3ccccc3[nH]c12 | 97%
O=C1Nc2ccc(Br)cc2/C1=C\c1cc2c([nH]1)CCCC2 | 81%
Cc1cc(Nc2nc(-c3ccccc3)nc3ccccc23)n[nH]1 | 100%
CC(=O)c1ccc(N2CCOCC2)cc1O | 95%
c1ccc(-c2n[nH]cc2-c2ccnc3ccccc23)nc1 | 105%
